We go through 47 molecules from PubChem BioAssay AID1851 (National Center for Advancing Translational Sciences (NCATS), 2009).

SMILES strings stand for the structures. About 2,600 (16%) of roughly 16,000 compounds were called active. Another 20% or so got no clear call; they are omitted. Not all results are given here. A number with no mark means an inactive call. The call rests on the fitted dose curve; in most records, active means well fitted curve in the direction sought with a large enough effect; inconclusive means small, poorly fitted or top-dose-only effect, or effect the other way; inactive means no such curve, though single readings can be large or run the other way.
On the % scale 0 is the no-effect control and ±100 the full control effect.

For the experiment, the target named is Cytochrome P450 2D6 (Homo sapiens) (UniProt P10635). Description: Cytochrome panel assay with activity outcomes. As to conditions: recombinant CYP, pro-luciferin dealkylation, luminescence, p450-cyp2d6; series mostly up to 57.1 µM; activity, negative = inhibition: at the top concentration.
Sequence of Cytochrome P450 2D6 (Homo sapiens) (P10635 whole entry, looked up): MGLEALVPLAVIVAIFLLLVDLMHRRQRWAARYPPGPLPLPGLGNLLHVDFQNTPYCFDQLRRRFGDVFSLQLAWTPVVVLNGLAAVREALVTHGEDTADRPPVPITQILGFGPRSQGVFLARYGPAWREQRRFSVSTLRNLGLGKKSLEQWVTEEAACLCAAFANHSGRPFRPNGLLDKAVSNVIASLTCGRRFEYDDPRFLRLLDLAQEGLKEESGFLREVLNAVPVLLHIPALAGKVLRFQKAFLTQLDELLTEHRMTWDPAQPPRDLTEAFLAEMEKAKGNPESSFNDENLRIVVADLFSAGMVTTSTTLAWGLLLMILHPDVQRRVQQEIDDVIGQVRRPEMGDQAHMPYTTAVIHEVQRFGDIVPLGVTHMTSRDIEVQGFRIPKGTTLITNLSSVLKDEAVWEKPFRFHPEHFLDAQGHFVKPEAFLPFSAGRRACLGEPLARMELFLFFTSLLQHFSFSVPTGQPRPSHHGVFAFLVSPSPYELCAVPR
`CCCCC(C=O)NC(=O)C(CC(C)C)NC(=O)OCc1ccccc1` (configuration not stated): the “activity, negative = inhibition” value was -8.92%.
As to `NC(=O)N1c2ccccc2C=Cc2ccccc21`, the activity, negative = inhibition is 1.87% [at 25.6 µM].
In the case of `O=C(CSc1nc2ccccc2s1)N1c2ccccc2Sc2ccccc21`, the “activity, negative = inhibition” value is 3.68%.
Take `O=C(Nc1ccccc1)N1CCCC(c2nc(-c3ccc(F)cc3)no2)C1` (configuration not stated): the “activity, negative = inhibition” value is -28.6%.
For the molecule `Cc1cnc(CNc2ccnc(-c3cccc(NS(C)(=O)=O)c3)n2)cn1`, the “activity, negative = inhibition” value is 4.19%.
In the case of `O=C(Nc1ccc(F)cc1)c1ccc(-n2ccnc2)nc1`, the concentration at half-maximal activity (AC50) was 0.178 µM (active).
Turning to `CC(C)=CCC/C(C)=C/CO/N=C1/[C@H]2O[C@@H]2[C@@H](O)[C@H]2[C@H]1CCn1c(=O)n(-c3ccccc3)c(=O)n12`, the activity, negative = inhibition was -3.53% [at 11.4 µM].
Turning to `Cc1ccc(S(=O)(=O)N2CCN(S(C)(=O)=O)C2)cc1`, the “activity, negative = inhibition” value is 0.939%.
On to `O=C(O)CC(O)C(=O)O` (configuration not stated), for which the “activity, negative = inhibition” value was -29%.
As to `Cc1ccc(C(=O)C2CCNCC2)cc1`, the AC50 (as a rule, the concentration at which the activity in the assay is half-maximal) is 1.41 µM (active).
For `COCCn1c(=O)cnc2cnc(Nc3cccc(OC)c3)nc21`, the “activity, negative = inhibition” value is -5.08%.
As to `Cc1noc(C)c1C(=O)N1CCC2(CC1)CN(c1ccccc1)C2`, the “activity, negative = inhibition” value was -7.99%.
Take `O=C(O)[C@H]1C[C@@H](CP(=O)(O)O)CCN1`: the “activity, negative = inhibition” value is -19.6%.
Same read-out and setting: then `CCCCSc1nc(C)cc(C)c1S(=O)(=O)c1ccccc1C`, with -21.8%; and `Cn1c(N)c(N=Nc2ccc(S(N)(=O)=O)cc2)c(=O)n(C)c1=O`, with 5.11% [at 11.4 µM].
`Clc1ccccc1-c1cc(NCc2cccnc2)ncn1`: the “activity, negative = inhibition” value was -2.97%.
As to `Cc1cccc(Nc2ccncc2S(=O)(=O)NC(=O)NC(C)C)c1`, the activity, negative = inhibition was 6.82% [at 25.6 µM].
As to `O=C(O)c1cccnc1C(=O)O`, the “activity, negative = inhibition” value was 8.44%.
`Cc1cc(Cl)nc2ccc(Cc3ccc4nc(Cl)cc(C)c4c3)cc12`: the activity, negative = inhibition is -2.9% [at 11.4 µM].
Turning to `O=C(O)c1cc(=O)[nH]c(SCc2ccccc2)n1`, the activity, negative = inhibition was 4.29% [at 11.4 µM].
As to `O=C(c1cccs1)n1nc(-c2ccc(Cl)cc2)nc1NCc1ccco1`, the “activity, negative = inhibition” value was -9.76%.
For `CNc1nc(NCCOC23CC4CC(CC(C4)C2)C3)nc(OCC(F)(F)F)n1`, the “activity, negative = inhibition” value was -17%.
On the same count and under the same terms, then `Nc1nc(N)c2nn(-c3ccc(C(=O)O)cc3)nc2n1`, with -6.74% [at 11.4 µM]; and `Cc1ccc(C(CC(N)=O)c2ccco2)cc1` (configuration not stated), with 1.48%.
On the same count and under the same terms, then `CCC/C=C(\CCC)C(NC(=O)Oc1ccc(F)cc1)c1ccc(C(=O)OC)cc1` (configuration not stated), with -20.4%.
Consider `Cc1cc(C)c(C#N)c(SCC(=O)c2ccc(Cl)cc2Cl)n1`, for which the “activity, negative = inhibition” value is -16.8%.
Consider `CCCCC(=O)NC(=S)Nc1cccc(NC(=O)CC)c1`, for which the “activity, negative = inhibition” value was -10.2%.
In the case of `Cc1ccccc1CN1CCN(CC(=O)NCCCN2CCN(c3ccc(F)cc3)CC2)C1=O`, the AC50 is 6.31 µM (active).
Consider `C/C(CCC(=O)OC[C@@H]1O[C@H](C#Cc2ccccc2)C=C[C@@H]1Oc1ccc(C)cc1)=N/OC[C@@H](O)[C@H]1O[C@H]2OC(C)(C)O[C@H]2[C@@H]1O`, for which the “activity, negative = inhibition” value was 14.6% [at 11.4 µM].
For `COC(=O)[C@@]1(Cc2ccc(F)cc2)[C@H]2c3cc(C(=O)N4CCCC4)n(Cc4ccc(OC(F)(F)F)cc4)c3C[C@H]2CN1C(=O)c1ccccc1`, the “activity, negative = inhibition” value is -3.56%.
On to `Cc1ccccc1C1C(C#N)=C2N=C(N)c3c(sc4c3CCCCC4)N2C2=C1C(=O)CC(C)(C)C2` (configuration not stated), for which the “activity, negative = inhibition” value was 1.58%.
Regarding `C[C@@H]1/C=C\CC(=O)OC[C@H](C)C(=O)N[C@@H](C)C(=O)OC1`, the activity, negative = inhibition was -1.56% [at 11.4 µM].
As for `O=C(Nc1ccccc1C(=O)Nc1ccc2c(c1)OCO2)c1ccco1`, the AC50 is 12.6 µM (active).
In the case of `COc1cccc(N=c2oc3c(C)ncc(CO)c3cc2C(N)=O)c1`, the “activity, negative = inhibition” value was -2.53%.
For `CCN(CC(=O)Nc1ccc2c(c1)OCCO2)C(=O)c1cccc(S(=O)(=O)N2CCOCC2)c1`, the “activity, negative = inhibition” value is -15.4%.
Turning to `Cc1cc(N2C(=O)C(O)=C(C(=O)c3cccs3)C2c2cccc(O)c2)no1` (configuration not stated), the “activity, negative = inhibition” value was -3.43%.
Regarding `CC1(C)CCC(NC(=O)[C@H](N)CCC(=O)O)CC1`, the “activity, negative = inhibition” value was -3.12%.
The same measure, in the same setting: under `O=C(Nc1cccc(F)c1)N1CCCC2(CCNCC2)C1` stands -13.8%.
Regarding `O=C(N/N=C/c1cccc(Oc2ccccc2)c1)c1cccc(Br)c1`, the “activity, negative = inhibition” value is -25.9%.
With `CN(C)C(=O)c1ccc(-c2cncnc2N2CCNCC2)cc1`, the concentration at half-maximal activity (AC50) is 7.94 µM (active).
Take `CC(C)CN1CC[C@@]2(CCCN(C(=O)c3cc(C(F)(F)F)cc(C(F)(F)F)c3)C2)C1`: the “activity, negative = inhibition” value is -14.7%.
For `N[C@@H](C(=O)O)c1ccc(P(=O)(O)O)cc1`, the AC50 is 25.1 µM (active).
As for `O=[N+]([O-])c1cccc(/C=N\Nc2ccc3ccccc3n2)c1O`, the AC50 was 3.16 µM (active).
For `O=C(C[n+]1cccc(NC(=O)c2ccccc2)c1)c1ccc(NC(=O)c2ccccc2)cc1`, the AC50 was 14.1 µM (active).
For `CC1=NN(c2ccc(S(=O)(=O)O)cc2)C(=O)/C1=C\c1ccc(Cl)cc1`, the activity, negative = inhibition was 5.53% [at 11.4 µM].
In the case of `O=C(O)C[C@H](NC(=O)CP(=O)(O)O)C(=O)O.[NH-][C@@H]1CCCC[C@@H]1[NH-].[Pt]`, the activity, negative = inhibition is 7.2% [at 11.4 µM].
On to `CC(C(=O)NCc1ccc2c(c1)OCO2)N1c2cccc3cccc(c23)S1(=O)=O` (configuration not stated), for which the AC50 is 10 µM (active).
